Test results from PubChem BioAssay AID463173 (ICCB-Longwood Screening Facility, Harvard Medical School, 2010).
About 4,300 (8.3%) of roughly 52,000 compounds were called active. Only a selection was taken, and actives are over-represented in it overall. A number with no mark means an inactive call. Rule as the data show it: active = survival mostly below about 52% (no sharp cut-off); inactive = mostly above about 56%.

system: DeltatarO mutant; assay: S. aureus survival, RN4220 and DeltatarO strains – OD600, teichoic acid synthesis inhibitors, primary screen (AID 463173); conditions: S. aureus RN4220 wild type/DeltatarO growth, OD600, 18 h, hits give low values, screened at 18.75 µg/mL (by protocol)

Row | SMILES | survival
1 | CCOC(=O)c1c(C)[nH]c(C)c1S(=O)(=O)N1CCC(C(=O)NCc2ccc(F)cc2)CC1 | 6% (active)
2 | CCCCn1c(SCC(=O)NCc2ccc(C)cc2)nc2c(sc3ccccc32)c1=O | 89%
3 | CCS(=O)(=O)N1CCc2cc(C(=O)NCc3ccc(OC)cc3)ccc21 | 89%
4 | Cc1ccc(NC(=O)c2nc(S(C)(=O)=O)ncc2N(Cc2ccco2)Cc2ccccc2F)c(C)c1 | 37% (active)
5 | CC(Oc1ccccc1)C(=O)Nc1ccc(C(=O)OCc2cc(=O)n3ccsc3n2)cc1 (stereo not drawn) | 87%
6 | Cn1c(=O)n(Cc2ccccc2Cl)c(=O)c2c1nc1n2CCN1c1ccccc1 | 73%
7 | CC1(C)CC(=O)C=C(NCC(O)c2ccccc2)C1 (stereo not drawn) | 102%
8 | Cc1ccc(N2C(=O)CCSC23C(=O)N(Cc2ccc(F)cc2)c2ccccc23)cc1 (stereo not drawn) | 90%
9 | CCOC(=O)c1ccc(N2C(=O)c3n[nH]c(-c4cccs4)c3C2c2cccc(F)c2)cc1 (stereo not drawn) | 105%
10 | COc1ccc(C2=C(Nc3ccc(Br)c(C)c3)c3ccccc3C2=O)cc1 | 0% (active)
11 | Cc1ccc(NC(=O)c2c(C)nc3sc(C(=O)Nc4ccc(F)cc4)c(N)c3c2-c2ccc(C)o2)c(C)c1 | 60%
12 | CC1=C(C(=O)Nc2ccccc2)C(c2cccc(Cl)c2)n2nc(SCC(=O)c3ccc(C)cc3)nc2N1 (stereo not drawn) | 52% (active)
13 | COC(=O)c1ccc(CSc2nc3c([nH]c4ccccc43)c(=O)n2-c2ccc(Cl)cc2)o1 | 112%
14 | CCOc1ccc(NC(=O)c2c(NC(=O)Cc3ccccc3)sc3c2CCC(C)C3)cc1 (stereo not drawn) | 46%
15 | CCCn1c(=O)n(-c2cc(Cl)c(OC)cc2OC)c(=O)c2c3c(sc21)CN(C(C)=O)CC3 | 62%
16 | CCCCC(=O)OC1=C(C(=O)c2ccccc2)N(C)S(=O)(=O)c2ccccc21 | 104%
17 | Cc1cccc(CNS(=O)(=O)c2csc(C(N)=O)c2)c1 | 76%
18 | FC(F)(F)c1cccc(Nc2c3c(nc4ccc(Cl)cc24)CCC3)c1 | 9% (active)
19 | Cc1cc2oc(C(=O)Nc3nc(-c4ccccc4)ns3)c(C)c2cc1Cl | 45% (active)
20 | COc1cccc(CNc2nc3c(-c4cccc(C)c4)nnn3c3ccccc23)c1 | 96%
21 | COc1ccc2oc(=O)c(C(=O)NCc3ccco3)cc2c1 | 100%
22 | CCn1c(C(=O)NCc2ccccc2Br)cc2oc3ccccc3c21 | 48%
23 | O=C(Nc1ccccc1-c1nc2ccccc2s1)c1cc(Cl)cc(Cl)c1 | 84%
24 | O=C(CN1CCN(S(=O)(=O)c2cc(Cl)ccc2Cl)CC1)Nc1cccc(F)c1 | 92%

Row | SMILES | survival
25 | Cc1nnc2c3ccccc3nc(Nc3ccc(F)cc3Cl)n12 | 83%
26 | O=C(O)c1ccc(NC(=O)c2cc(S(=O)(=O)N3CCCCC3)c(Cl)cc2Cl)cc1 | 165%
27 | CCC1Oc2ccc(C)cc2N(CC(=O)NCc2ccc(OC)cc2)C1=O (stereo not drawn) | 39% (active)
28 | CCOC(=O)c1c(S(=O)(=O)N2CCN(c3cccc(C(F)(F)F)c3)CC2)c(C)n(C)c1C | 116%
29 | CC(=O)c1ccc(NC(=O)c2cc(S(=O)(=O)N3CCOCC3)ccc2C)cc1 | 49% (active)
30 | COC(=O)c1cc(S(=O)(=O)N2CCN(c3ccc(OC)cc3)CC2)c[nH]1 | 73%
31 | Cc1ccc2c(c1)N(C(=O)N1CCC(C(=O)NCc3ccccc3C)CC1)CC(C)O2 (stereo not drawn) | 74%
32 | Cc1ccc(Cl)cc1Nc1nc2ccccc2c2nncn12 | 104%
33 | COc1ccc(N(Cc2cccs2)C(=O)COc2cccc(C)c2C)cc1 | 17% (active)
34 | CCC(C)n1c(=O)c2sccc2n2c(CCCC(=O)N3CCN(c4ccccc4)CC3)nnc12 (stereo not drawn) | 89%
35 | CCCC(=O)NCCc1nc2ccccc2n1Cc1c(F)cccc1Cl | 69%
36 | COC(=O)c1c(NC(=O)c2cc(=O)c3ccc(C)c(C)c3o2)sc2c1CCCC2 | 84%
37 | CCN(c1ccccc1C)S(=O)(=O)c1ccc(N2CCCCS2(=O)=O)cc1 | 125%
38 | Cc1ccc(NC(=O)/C(C#N)=C/c2ccccc2Cl)cc1C | 34% (active)
39 | O=C(NCc1ccccc1)C(=O)NCC(c1cccs1)S(=O)(=O)c1cccs1 (stereo not drawn) | 91%
40 | COc1cc(/C=C/c2nc3cc(Cl)ccc3c(=O)n2-c2cccc(C(F)(F)F)c2)cc(OC)c1OC | 96%
41 | CN1C(=O)c2ccccc2Sc2ccc(NC(=O)NCc3ccc(Cl)cc3)cc21 | 96%
42 | COc1ccc(N2CCN(C(=O)COCc3cc(-c4ccc5c(c4)OCO5)on3)CC2)cc1 | 92%
43 | CC(=O)c1ccc(NC(=O)Cn2c(=O)cc(C)c3c(C)nn(-c4cccc(F)c4)c32)cc1 | 81%
44 | O=C(NCc1ccccc1)c1nn(-c2ccccc2)nc1CO | 108%
45 | COC(=O)C(C#N)C(c1cccnc1)c1c(C)[nH][nH]c1=O (stereo not drawn) | 90%
46 | Cc1cccc(CNC(=O)C2CCN(c3nn4cc(-c5ccc(F)cc5)nc4s3)CC2)c1 | 47% (active)
47 | CC(=O)N(Cc1cccnc1)c1nc2ccc(F)cc2s1 | 81%
48 | Cc1nc2ccn(Cc3ccco3)c(=O)c2cc1C(=O)N1CCN(c2ccc(F)cc2)CC1 | 135%
